A selection: hits, their analogues and other compounds. The true share with any hit is near 3.5%.
MITF primary – MITF inhibitors, primary screen, biochemical, AlphaScreen, human; AlphaScreen MITF homodimerization, bead proximity signal; inhibition, % at 2.6 µM; actives 0.91% (n = 650,000); in the data active = inhibition above about 50%
FBW7 act – FBW7 E3 ligase activators, primary screen, biochemical, AlphaScreen, human. actives 0.13% (n = 650,000). F-box/WD repeat-containing protein 7 (Homo sapiens), Q969H0. normalized activity (activation), % at 26.1 µM. AlphaScreen FBW7–phospho-cyclin E peptide binding, activator screen; in the data active = normalized activity above about 1.9%;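 note: purified mutant Fbw7 with reduced substrate affinity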
Target sequence (Q969H0 whole entry, looked up): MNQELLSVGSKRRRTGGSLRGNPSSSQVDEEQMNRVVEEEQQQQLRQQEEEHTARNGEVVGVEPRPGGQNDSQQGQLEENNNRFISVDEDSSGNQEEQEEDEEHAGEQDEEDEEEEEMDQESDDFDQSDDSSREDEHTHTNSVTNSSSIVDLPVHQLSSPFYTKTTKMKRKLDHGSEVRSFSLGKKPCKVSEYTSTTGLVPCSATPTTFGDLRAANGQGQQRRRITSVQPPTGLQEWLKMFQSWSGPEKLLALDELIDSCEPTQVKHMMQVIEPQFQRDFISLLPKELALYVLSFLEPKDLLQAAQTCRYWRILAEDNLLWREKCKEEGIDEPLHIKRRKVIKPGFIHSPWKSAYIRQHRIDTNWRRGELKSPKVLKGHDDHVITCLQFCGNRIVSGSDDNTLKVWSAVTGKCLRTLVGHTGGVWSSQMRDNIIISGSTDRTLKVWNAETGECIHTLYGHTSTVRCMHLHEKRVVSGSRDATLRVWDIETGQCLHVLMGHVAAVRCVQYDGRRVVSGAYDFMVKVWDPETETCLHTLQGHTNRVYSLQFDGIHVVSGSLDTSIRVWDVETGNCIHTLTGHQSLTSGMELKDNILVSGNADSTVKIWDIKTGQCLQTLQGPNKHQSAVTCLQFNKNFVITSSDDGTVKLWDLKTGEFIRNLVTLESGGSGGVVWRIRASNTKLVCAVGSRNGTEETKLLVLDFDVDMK
GPR151 ag – activators of human GPR151, primary screen, cell-based, PathHunter beta-arrestin, luminescence | G-protein coupled receptor 151 (Homo sapiens), Q8TDV0 | PathHunter beta-arrestin GPR151 cells | activation, % at 11.2 µM | actives 1% (n = 650,000); in the data active = activation above about 4.9%
TEAD-YAP block – TEAD-YAP interaction inhibition, primary screen, TEAD-YAP interaction inhibitor project, luminescence, HEK-TIYL cells; TEAD-Gal4/YAP UAS-luciferase luminescence; inhibition, % at 9.12 µM; actives 1.4% (n = 640,000); AID 1259422, 2018; in the data active = inhibition above about 32%
GPR151 confirm – GPR151 activators, triplicate retest, confirmation, cell-based, PathHunter beta-arrestin, luminescence. activation, % at 11.2 µM. shares compounds with GPR151 ag. AID 1508609, 2020. GPR151 PathHunter beta-arrestin cells, 90 min; % of EA-reagent control over plate median. 6,700 tested, under 10 active;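 active = mean percent activation across replicates above the confirmation screen cutoff of 4.91%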
GPR119 ag – GPR119 activators in beta-arrestin cells, counter-screen for GPR151 activator project, cell-based, PathHunter beta-arrestin, luminescence, triplicate; shares compounds with GPR151 ag; 90 min; 0 = compound-well median, 100 = enzyme-acceptor control; activation, % at 11.2 µM; actives 0.3% (n = 6,700);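 active = mean percent activation in the counterscreen above 29.09%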;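 note: counterscreen on off-target GPR119 to flag nonselective hits from the GPR151 activator screen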
Of the large screens only hits and unclear results are named; the others gave an inactive call (follow-up assays come after a bar, where shown).

C[C@@H]1CN(Cc2ccc3c(c2)CN(Cc2ccc4c(c2)CCO4)CCO3)C[C@H](C)O1	GPR151 ag 6.5 | GPR151 confirm inactive | GPR119 ag inactive
COc1cc(CO)ccc1OCc1cccc(F)c1	none
CCC(=O)Oc1ccc2c(-c3cc4ccccc4oc3=O)cc(=O)oc2c1	GPR151 ag 5.4 | GPR151 confirm inactive | GPR119 ag inactive
CCC(C)Nc1nc(OCC(F)(F)F)nc(N2CCN(C34CC5CC(CC(C5)C3)C4)CC2)n1 (stereo not given)	none
CCOC(=O)C[n+]1c(C)sc2ccc(OC)cc21	GPR151 ag 6.1 | GPR151 confirm inactive | GPR119 ag inactive
C[n+]1ccccc1/C=C/c1ccc([N+](=O)[O-])cc1	GPR151 ag 6.6 | GPR151 confirm inactive | GPR119 ag inactive
NNc1nc(N2CCOCC2)nc(N(c2ccccc2)c2ccccc2)n1	GPR151 ag 9.0 | GPR151 confirm inactive | GPR119 ag inactive
O=C(CCc1nnc(Cc2ccc3c(c2)OCO3)o1)NCCCC1CCCC1	GPR151 ag 6.9 | GPR151 confirm inactive | GPR119 ag inactive
CCOc1ccc(Nc2cc(NCCO)c([N+](=O)[O-])c3nonc23)cc1	none
CC1=C(C(=O)Nc2nc3ccccc3s2)C(c2ccc(C)cc2)C2=C(CC(C)(C)CC2=O)N1 (stereo not given)	GPR151 ag 6.5 | GPR151 confirm inactive | GPR119 ag inactive
COc1ccc(CN2CCN(CCCc3ccccc3)C(CCO)C2)c(O)c1 (stereo not given)	none
Cc1cc2nc(C3CCCCN3C(=O)CCc3c(C)noc3C)[nH]c2cc1C (stereo not given)	none
Cc1ccc(C(=O)Nc2ccc(NC(=O)c3ccccc3N)cc2)cc1	GPR151 ag 5.3 | GPR151 confirm inactive | GPR119 ag inactive
COc1cc(Nc2nc(C)cc(Nc3ccc(NC(C)=O)cc3)n2)cc(OC)c1OC	none
Cc1ccc(NC(=O)CCNS(=O)(=O)c2ccc3nc(-c4ccccc4)[nH]c3c2)cc1	none
NS(=O)(=O)c1ccc(NC(=O)CSc2ccc([N+](=O)[O-])cn2)cc1	GPR151 ag 7.9 | GPR151 confirm inactive | GPR119 ag inactive
COC(=O)C(Cc1cc(Cl)ccc1Cl)SC#N (stereo not given)	GPR151 ag 9.7 | GPR151 confirm inactive | GPR119 ag inactive
CCOC(=O)C1CCN(c2c(NCCN3CCOCC3)c(=O)c2=O)CC1	GPR151 ag 6.3 | GPR151 confirm inactive | GPR119 ag inactive
COCc1ccc(CN2CCCC(CNS(=O)(=O)c3ccc(OC)cc3)C2)o1 (stereo not given)	GPR151 ag 4.9 | GPR151 confirm inactive | GPR119 ag inactive
O=C(OCc1ccc(Br)cc1)c1ccc(O)cc1	none
Cc1nc(Nc2cccc(N(C)C)c2)nc(Nc2cccc(N(C)C)c2)c1[N+](=O)[O-]	none
Cc1ccc(NC(=O)c2cnccn2)c(Br)c1	GPR151 ag 6.4 | GPR151 confirm inactive | GPR119 ag inactive
COc1ccc(-c2cc(C3CC3)nc3sc(C(=O)c4ccccc4)c(N)c23)cc1	none
CCCN1C(=O)C[n+]2ccccc2C1C(=O)Nc1ccccc1C (stereo not given)	GPR151 ag 12 | GPR151 confirm inactive | GPR119 ag inactive
COc1ccc(/C=C/CN2CCC[C@@H]3CN(C(=O)c4ccccn4)CC[C@@H]32)cc1	none
Cc1nn(CC(=O)Nc2ccc(O)cc2)c(C)c1[N+](=O)[O-]	GPR151 ag 6.1 | GPR151 confirm inactive | GPR119 ag inactive
NC(=O)C1CCCc2c1[nH]c1c(C(=O)O)cccc21 (stereo not given)	GPR151 ag 6.1 | GPR151 confirm inactive | GPR119 ag inactive
O=c1oc2ccc(Br)cc2cc1-c1csc(-c2ccccc2)n1	GPR151 ag 5.2 | GPR151 confirm inactive | GPR119 ag inactive
CC(=O)COc1ccc2c(oc(=O)c3ccccc32)c1C	GPR151 ag 7.0 | GPR151 confirm inactive | GPR119 ag inactive
CC(=O)c1c(N)[nH]ccc1=O	none

Screening data as filed in PubChem.
